# Compounds with a hit are over-represented: about 19% of the library has one in this group of screens.
# DT40 TDP1 no CPT = qHTS for Inhibitors of human tyrosyl-DNA phosphodiesterase 1 (TDP1): qHTS in cells in absence of CPT; DT40 Tdp1-/- hTDP1 cells, no CPT, ATP luminescence, 48 h; Potency, µM (top dose mostly 46.2 µM), inactives show at the highest dose activity change, negative = growth inhibition, usual class: inhibitors; 420,000 tested, 15% active; AID 686978, 2013; further: nearly all actives have a fitted effect of over 55% in size
#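 Luminescent ATP content (CellTiter-Glo) served as the growth readout. Knockout chicken DT40 cells expressing human TDP1 were exposed to compounds without camptothecin for a minimum 48 hr at 37 °C.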
# TDP1 block = qHTS Assay for Inhibitors of Tyrosyl-DNA Phosphodiesterase (TDP1) | recombinant TDP1, AlphaScreen DNA substrate cleavage | Potency, µM (top dose mostly 130 µM), inactives show top-dose activity change, negative = inhibition, actives largely listed as inhibitors | 350,000 tested, 0.28% active; further: nearly all actives have a fitted effect of over 40% in size
# Target sequence (Q9NUW8 whole entry, looked up): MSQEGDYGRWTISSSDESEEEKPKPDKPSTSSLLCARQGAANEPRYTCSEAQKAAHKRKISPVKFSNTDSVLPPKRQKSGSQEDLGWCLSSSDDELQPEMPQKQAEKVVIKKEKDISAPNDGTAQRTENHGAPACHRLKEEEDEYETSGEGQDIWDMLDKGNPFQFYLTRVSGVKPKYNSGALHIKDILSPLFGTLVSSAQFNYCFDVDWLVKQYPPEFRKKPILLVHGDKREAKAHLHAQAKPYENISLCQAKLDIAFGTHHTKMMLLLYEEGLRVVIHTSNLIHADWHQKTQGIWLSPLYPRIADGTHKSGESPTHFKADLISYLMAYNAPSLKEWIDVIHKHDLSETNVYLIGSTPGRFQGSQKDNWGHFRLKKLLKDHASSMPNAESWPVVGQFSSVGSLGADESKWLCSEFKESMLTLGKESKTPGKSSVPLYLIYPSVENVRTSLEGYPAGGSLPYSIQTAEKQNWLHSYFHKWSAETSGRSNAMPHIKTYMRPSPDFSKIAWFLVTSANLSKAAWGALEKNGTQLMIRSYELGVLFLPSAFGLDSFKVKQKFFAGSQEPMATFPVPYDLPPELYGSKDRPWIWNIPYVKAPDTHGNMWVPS
#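 Recombinant human Tdp1 (E. coli-expressed, 1 nM final) preincubated with compounds 15 min at room temperature, then 5'-biotin/3'-phosphotyrosine-FITC DNA substrate (15 nM final) added for 5 min. AlphaScreen beads (10 ug/ml final) added 10 min; cleavage lowers signal.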
# TDP1 cell CPT = qHTS for Inhibitors of human tyrosyl-DNA phosphodiesterase 1 (TDP1): qHTS in cells in presence of CPT; chicken DT40 Tdp1-/-;hTDP1 cells + 20 nM CPT, ATP luminescence, 48 h; Potency, µM (titrated, usually from 46.2 µM), for the others: top-dose activity change, negative = growth inhibition, hits mostly inhibitors; 420,000 tested, 12% active; further: nearly all actives have a fitted effect of over 55% in size
#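 Chicken DT40 Tdp1-/- cells complemented with human TDP1, 400 cells/well, exposed to compounds plus 20 nM camptothecin for at least 48 h at 37 C; viability read as ATP content by CellTiter-Glo luminescence.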
# VP16 counter = VP16 counterscreen qHTS for inhibitors of ROR gamma transcriptional activity; AID 2546, 2010; Drosophila S2 Gal4-VP16 UAS-luciferase, luminescence, 20 h; Potency, µM (highest dose often 53.6 µM), inactives show at the highest dose activity, negative = inhibition, usual class: inhibitors; 310,000 tested, 3.5% active;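 further: Gal4-VP16 expression switched on by copper sulfate through the metallothionein promoter; nearly all actives have a fitted effect of over 50% in size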
# RORg inh = qHTS for inhibitors of ROR gamma transcriptional activity; Nuclear receptor ROR-gamma (Mus musculus), P51450; Drosophila S2 Gal4-RORgamma UAS-luciferase reporter, 20 h; Potency, µM (titrated, usually from 53.6 µM), for the others: at the highest dose activity change, negative = inhibition, actives largely listed as inhibitors; 310,000 tested, 5.4% active; AID 2551, 2010; further: nearly all actives have a fitted effect of over 60% in size
#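 Luminescence from a UAS-regulated Photinus luciferase reporter in stably transfected Drosophila Schneider cells is measured; decreased signal marks ROR gamma inhibition. Fusion expression is induced by 700 uM copper sulfate for 20 hr.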
# Numbers without * were called inactive; u = inconclusive; x = no result shown; [ ] = dose if it differs, or a comment. The call rests on the fitted dose curve; in most records, active means well fitted curve in the direction sought with a large enough effect; inconclusive means small, poorly fitted or top-dose-only effect, or another doubt; inactive means no such curve, though single readings can be large; an effect the other way counts as inactive or inconclusive. On the % scale 0 is the no-effect control and ±100 the full control effect; potency means the concentration at half of the fitted maximal effect.
SMILES,DT40 TDP1 no CPT,TDP1 block,TDP1 cell CPT,VP16 counter,RORg inh
CCCNC(=O)c1cc(C2CCCCN2C(=O)c2cc(OC)c(C)c(OC)c2)on1 (configuration not stated),u,x,21µM*,x,x
O=C1N(Cc2ccccc2)c2ccccc2OC1(F)F,4%,x,-6%,x,x
CCOC(=O)N(C)c1c(CC)nc2c(OCc3ccc(C(F)(F)F)cc3)cccn12,13µM*,x,u,x,x
CCCNS(=O)(=O)c1cc2c(cc1Br)CCN2C(=O)CC,-8%,x,-15%,x,x
O=C(c1ccc(CS(=O)(=O)c2c(Cl)cccc2Cl)o1)N1CCN(c2ccccc2)CC1,15µM*,7%,u,x,x
O=c1cnn(Cc2c(Cl)cccc2Cl)c2ccccc12,-28%,8%,u,1%,-4%
COc1ccc(N2C(=O)CC(NNC(=O)c3cccnc3)C2=O)cc1 (configuration not stated),-22%,-1%,3%,-2%,7%
COc1ccc(S(=O)(=O)n2c([N+](=O)[O-])cnc2C)c(C)c1C,-5%,x,2%,-3%,0%
COc1cc(/C=C/c2ccnc3ccccc23)cc(OC)c1OC,11µM*,x,11µM*,x,x
COc1ccc(CCNC(=O)CSc2nnc(-c3cccc(C)c3)o2)cc1OC,-2%,6%,-24%,-2%,31%
Cc1cccc(C(=O)Nc2cccc(C(=O)N/N=C/c3ccncc3)c2)c1,-13%,7%,-7%,6%,-5%
O=C(COC(=O)C1CC2CCCC(C1)C2=O)Nc1ccc(Cl)cn1 (configuration not stated),16%,-3%,-1%,x,x
Cc1ccccc1Nc1nc(N)nc(CSc2nc3ccccc3c(=O)n2C)n1,8.2µM*,7%,9.2µM*,10%,26%
Cn1nnnc1SCCCNCc1cccc(OCc2ccccc2Cl)c1,16µM*,5%,18µM*,x,x
Cc1cc(NC(=O)c2cc3n(n2)C(C(F)(F)F)CC(c2ccc(Cl)c(Cl)c2)N3)no1 (configuration not stated),21µM*,0%,u,u,-10%
Cc1ccc(-c2nc3c4ccccc4ccn3c2Cc2ccccc2C(F)(F)F)cc1,16µM*,x,u,x,x
COCCC(=O)Nc1ccc2c(c1)CN(C(=O)CCSC)CC2,2%,x,-5%,3%,0%
COc1ccc(C2C(C#N)=C(N)OC3=C2C(=O)CC(C)C3)c(OC)c1OC (configuration not stated),-9%,11%,-4%,14%,7%
CC(C)Oc1ccc(C(=O)CCN2CCCCC2)cc1,u,-7%,u,6.3µM*,10µM*
CCc1nc2ccc(C(=O)NCCc3ccccn3)cn2c1N(C)Cc1cccs1,18µM*,x,u,x,x
CC(Oc1ccccc1)C(=O)NC1C(=O)N2C1SC(C)(C)C2C(=O)O (configuration not stated),9%,-1%,6%,-6%,-18%
CN(CC(=O)Nc1ccc(Cl)c(C(F)(F)F)c1)S(=O)(=O)c1cnc[nH]1,15µM*,x,15µM*,x,x
O=C(C[C@@H]1C/C=C\CCCC(=O)OC[C@@H]2CCCN2C1=O)N[C@H](CO)Cc1ccccc1,-8%,0%,4%,x,x
CC(C)CCn1c(Sc2nc3ccccc3o2)nc2c1c(=O)[nH]c(=O)n2C,16µM*,5%,18µM*,u,-23%
Cn1c(C(C#N)C(=O)c2ccco2)nc2ccccc21 (configuration not stated),u,4%,2%,6.3µM*,u
SMILES,DT40 TDP1 no CPT,TDP1 block,TDP1 cell CPT,VP16 counter,RORg inh
Cc1cc(N2CCN(C(c3ccnc4ccccc34)c3nnnn3-c3c(C)cccc3C)CC2)c2ccccc2n1 (configuration not stated),4.6µM*,x,6.5µM*,x,x
COc1cc(C(O)c2nc(-c3cc(F)cc(F)c3)cs2)ccc1F (configuration not stated),15µM*,x,23µM*,x,x
Cc1cc(=O)oc(C)c1C(=O)Nc1cccc2nonc12,-18%,0%,-17%,1%,-1%
CNc1ccc(Br)cc(C(=O)/C=C/c2ccc(OC)cc2)c1=O,18µM*,-11%,6.5µM*,-26%,-22%
O=C(COc1ccccc1)Nc1ccncc1Cl,13%,2%,0%,3%,25%
COC(=O)c1ccccc1NC(=S)NC(C)=O,1%,2%,-13%,22%,u
CCCCCC(O)CCCC(=O)O (configuration not stated),14%,11%[56.1 µM],5%,x,x
O=C(Nc1ccc(N2CCCCC2)c(Cl)c1)c1ccc(N2CCOCC2)c([N+](=O)[O-])c1,13µM*,1%,18µM*,4%,7%
CCCn1nnnc1SCC(=O)Nc1cccc(NC(=O)c2ccco2)c1,-8%,2%,-7%,12%,-12%
O=C(N/N=C/c1sc(N2CCOCC2)nc1-c1ccccc1)c1ccc(O)cc1,u,1%,u,-3%,5%
CCc1ccc2oc(C(=O)Nc3cccnc3)c(C)c2c1,23µM*,1%,16µM*,x,x
Cc1ccc(NC(=O)/C=C/C(=O)O)c([N+](=O)[O-])c1,0%,-9%,-9%,2%,14%
CCC(C)n1c(SCc2ccc([N+](=O)[O-])cc2)nc2ccsc2c1=O (configuration not stated),21µM*,5%,23µM*,1%,-17%
COc1cc(C(=O)Nc2ccc(-c3nc4cc(C)ccc4o3)c(O)c2)cc(OC)c1OC,8.2µM*,6%,12µM*,-22%,3.5µM*
CC1CCC(NC(=O)c2cc3c(s2)CCCC3)CC1 (configuration not stated),u,-4%,-45%,x,x
CN(C)CCOc1nc(-c2ccccc2)nc2c1oc1ccccc12,23µM*,3%,u,u,-37%
Cc1cccc(C)c1-n1ncc(C(=O)NCCN2CCN(C)CC2)c1C1CCN(C(=O)OC(C)(C)C)CC1,u,2%,u,x,x
O=C(c1ccc(S(=O)(=O)N2CCCC2)cc1)N1CCN(c2cccc(Cl)c2)CC1,18µM*,5%,23µM*,-12%,u
COc1ccc(/C=N/NC(=O)c2sccc2OCc2ccc(F)cc2)cc1OC,23µM*,3%,16µM*,3%,10%
Cc1ccccc1-c1cc(C(=O)O)nn1CC1CC(c2cccc([N+](=O)[O-])c2)=NO1 (configuration not stated),-4%,-3%,12%,x,x
CCCCCCCOC(=O)C1=C(C)Nc2ncnn2C1c1cccs1 (configuration not stated),13µM*,8%,u,6%,-36%
Clc1ccccc1Cn1c(-c2cccs2)nc2ccccc21,u,6%,u,x,x
COc1ccc(NC(=O)c2ccc3c(=O)n(CC4CCCO4)c(=S)[nH]c3c2)c(OC)c1 (configuration not stated),13µM*,4%,u,-2%,u

# Source: PubChem BioAssay (National Center for Advancing Translational Sciences (NCATS))
